Experimental data as given in PubChem BioAssay AID493194 (Broad Institute, 2011).
Results with a measured potency or affinity are listed apart. Records with an inconclusive call do not appear. Calls of active or inactive are those of the source.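 How the source made its calls: active means a valid curve of falling signal whose half-effect concentration is at most ten times the top tested dose; inconclusive means flat curve at 30 to 70% inhibition, or poor fit; inactive means signal rise, flat within 30%, or potency beyond limit.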

Biological target: Scavenger receptor class B member 1 (Mus musculus) (UniProt Q61009)
Experiment: mouse SR-BI DiI-HDL uptake blockers – ldlA[mSR-BI] cells, fluorescence, cherry pick, dose response (AID 493194);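 further: CHO cells lacking LDL receptor and overexpressing mouse SR-BI; cellular uptake of fluorescently labeled HDL measured as cell fluorescence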
Details: CHO ldlA[mSR-BI] DiI-HDL uptake fluorescence, 3 h; series mostly up to 35 µM

Sequence of Scavenger receptor class B member 1 (Mus musculus) (Q61009 whole entry, looked up): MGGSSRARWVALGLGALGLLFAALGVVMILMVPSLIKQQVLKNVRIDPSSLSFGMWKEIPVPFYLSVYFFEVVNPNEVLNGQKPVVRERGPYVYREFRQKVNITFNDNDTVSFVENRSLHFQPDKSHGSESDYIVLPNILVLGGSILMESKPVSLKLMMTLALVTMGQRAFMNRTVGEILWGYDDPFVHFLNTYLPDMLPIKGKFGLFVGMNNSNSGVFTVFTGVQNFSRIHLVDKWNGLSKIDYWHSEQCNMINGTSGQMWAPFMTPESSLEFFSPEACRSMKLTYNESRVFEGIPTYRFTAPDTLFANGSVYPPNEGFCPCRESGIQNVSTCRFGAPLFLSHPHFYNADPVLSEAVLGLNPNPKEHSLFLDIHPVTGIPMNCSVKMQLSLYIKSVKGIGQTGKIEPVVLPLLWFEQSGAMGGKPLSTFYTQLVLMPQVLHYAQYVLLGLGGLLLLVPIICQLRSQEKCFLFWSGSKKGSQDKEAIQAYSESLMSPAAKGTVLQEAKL

outcome, inactive:
CCOc1ccccc1NC(=O)N1C2CCCC1CC(NC(=O)C1CC1)C2 (centres undefined), Cc1ccc(-c2nnc(N3CCC(C)CC3)c3ccccc23)cc1C, Oc1ccc(/C=C/c2nc(-c3ccccc3O)n(-c3ccccc3)n2)cc1, Cc1ccc(-c2nn(-c3ccccc3)cc2/C=C/C(=O)OCC(=O)NC2CC2)o1, COCC(C)N1CC(O)=C(c2nc(-c3ccc(Cl)cc3)cs2)C1=N (centres undefined), Cc1ccc(CNC(=O)c2ccc(N3CCC4(CC3)CC(c3cccc(Br)c3)=NO4)c([N+](=O)[O-])c2)cc1, COc1cccc(-c2csc(N3CCN(C(=O)NC45CC6CC(CC(C6)C4)C5)CC3)n2)c1, CC1CCCCC1NC(=O)C1CCN(C(=O)c2sccc2-n2cccc2)CC1 (centres undefined), Cc1c(C(=O)CN2CCCC(C)(C)C2)c2ccccc2n1C, CCC(=O)Nc1ccccc1-c1nnn(CC(=O)N2c3ccccc3CC2C)n1 (centres undefined), COc1cc(C(=S)N2CCCC2)ccc1OC(=O)c1ccc(Cl)cc1[N+](=O)[O-], CC(=O)Nc1ccc(S(=O)(=O)N2CCC(C(=O)NCCC(=O)NCc3ccccc3)CC2)cc1, CC(C)C(C(=O)OCC(=O)c1ccc2c(c1)NC(=O)CO2)N1C(=O)c2ccccc2C1=O (centres undefined), Cc1cc(C)nc(Nc2n[nH]c(-c3ccc(C(C)(C)C)cc3)n2)n1, CCNc1nc(Cl)nc(-c2cn(-c3ccccc3)c3ccccc23)n1, N#Cc1ccccc1S(=O)(=O)N1CCN(C(=O)C2CC(=O)N(c3ccc4c(c3)OCCO4)C2)CC1 (centres undefined), COc1ccc(-c2nc(CN3CCN(c4ncnc5ccccc45)CC3)c(C)o2)c(OC)c1, CCOc1ccccc1COC(=O)c1cccc(-n2cnnn2)c1, CS(=O)(=O)N1CCc2cc(C(=O)Nc3cccc([N+](=O)[O-])c3)ccc21, CC(Sc1nc2cc([N+](=O)[O-])ccc2n1-c1ccc(F)cc1)C(=O)NCc1ccc2c(c1)OCO2 (centres undefined), COc1ccc(C2/C=C\CN(S(=O)(=O)c3ccc(C)cc3)CC(=O)N2Cc2cccc(F)c2)cc1 (centres undefined), O=C(c1ccc(S(=O)(=O)NCc2ccco2)cc1)N1CCN(Cc2ccc3c(c2)OCO3)CC1, O=C(c1ccc(S(=O)(=O)NCc2ccco2)cc1)N1CCN(Cc2ccccc2F)CC1, CN(Cc1cc(Cl)cc(Cl)c1O)Cc1c(O)ccc2ccccc12, CCOc1ccc(NC(=O)CN2CCN(CC(=O)Nc3ccc(N(C)C)cc3)CC2)cc1, CCN(C(=O)COC(=O)c1c(C)c(-c2ccccc2)nc2ccccc12)C1CCS(=O)(=O)C1 (centres undefined), CCOC(=O)c1[nH]c2c(c1C)C(=O)CC(c1ccc(F)cc1)C2 (centres undefined), COC(=O)c1[nH]c2c(c1C)C(=O)CC(c1cccs1)C2 (centres undefined), COC(=O)[C@]1(CC(C)C)N[C@H](c2ccc(-c3cccc(Cl)c3)cc2)[C@@H]2C(=O)N(C)C(=O)[C@@H]21, Cc1cccc(N2CCN(C(=O)COc3ccc4c(C)cc(=O)oc4c3C)CC2)c1C, COc1cc2c(C#CCCCO)c(-c3ccsc3)oc(=O)c2cc1OC, N#Cc1ccc(CN2CCN(C(=O)c3ccc(S(=O)(=O)NCc4ccco4)cc3)CC2)cc1, COc1ccc(N2CCN(C(=O)Cc3csc(NC(=O)Nc4ccccc4OC)n3)CC2)cc1, O=C1C2C3C=CC(C3)C2C(=O)N1c1cccc(N2C(=O)C3C4C=CC(C4)C3C2=O)n1 (centres undefined), C=CCN(CC=C)C(=O)COn1nnc2ccc(S(=O)(=O)N3CCOCC3)cc21, CC(C(=O)NCc1ccccc1)N(Cc1ccccc1Cl)C(=O)c1snc(C(N)=O)c1N (centres undefined), COc1ccc(C2/C=C\CN(S(=O)(=O)c3ccc(-c4ccccc4)cc3)CC(=O)N2Cc2ccc(F)cc2)cc1 (centres undefined), O=C(CN1CCN(c2ncc(C(F)(F)F)cc2Cl)CC1)NCCNc1ncc(C(F)(F)F)cc1Cl, CC(=O)c1c(C)[nH]c(C(=O)Nc2ccc(C)c(S(=O)(=O)Nc3ccc(C)cc3C)c2)c1C
